ALDH1A1 inh = inhibitors of human aldehyde dehydrogenase 1A1 | AID 1030 | Purified ALDH1A1, NADH fluorescence, propionaldehyde substrate | 220,000 tested, 7.3% active | Potency, µM (titrated, usually from 75.3 µM), most hits filed as inhibitors; active = well fitted inhibition curve with a large enough effect, not every such curve was filed as active; inconclusive = small, poorly fitted or top-dose-only effect, or another doubt; inactive = no such curve, though single readings can be large or run the other way
Target sequence (P00352 whole entry, looked up): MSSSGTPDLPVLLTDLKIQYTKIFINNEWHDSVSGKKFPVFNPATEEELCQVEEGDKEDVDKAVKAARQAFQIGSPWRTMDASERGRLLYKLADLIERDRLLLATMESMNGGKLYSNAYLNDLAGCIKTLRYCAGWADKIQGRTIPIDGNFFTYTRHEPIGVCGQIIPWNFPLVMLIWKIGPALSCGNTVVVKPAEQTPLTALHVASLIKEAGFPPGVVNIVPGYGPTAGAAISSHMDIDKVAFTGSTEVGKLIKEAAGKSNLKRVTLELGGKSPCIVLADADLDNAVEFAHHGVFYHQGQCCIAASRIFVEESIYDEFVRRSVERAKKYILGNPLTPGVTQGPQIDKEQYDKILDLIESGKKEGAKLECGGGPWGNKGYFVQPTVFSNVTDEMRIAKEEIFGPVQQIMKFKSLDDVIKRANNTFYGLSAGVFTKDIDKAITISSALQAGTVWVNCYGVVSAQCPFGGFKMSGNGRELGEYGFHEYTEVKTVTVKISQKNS
HTT cytoprotect = Huntington cell model cytoprotection by ATP luminescence | PC12 HTT-Q103 induced, cytoprotection, ATP luminescence, 40 h | 230,000 tested, 0.14% active | AID 1471 | Potency, µM (doses to about 56.4 µM), hits mostly activators; also: nearly all actives have a fitted effect of over 45% in size
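Quantitative HTS on tebufenozide-induced (100 nM) PC12 cells expressing HTTQ103 exon 1–GFP; compounds tested as a concentration series; survival measured via cellular ATP.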
CBFb-RUNX1 inh = inhibitors of human CBF-beta and RUNX1 interaction; Q01196+Q13951; AlphaScreen CBFb-His/RUNX1-biotin binding, biochemical; Potency, µM (highest dose often 59.8 µM), actives largely listed as inhibitors; 230,000 tested, under 10 active
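His-tagged CBF-beta and biotinylated RUNX1 (30 nM each) were premixed 20 min at room temperature, exposed to compound for 15 min, then given nickel-chelate and streptavidin AlphaScreen beads (50 ng each). After 90 min, AlphaScreen signal was read.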
PNC assembly inh = blocks assembly of the perinucleolar compartment; PC3M PTB-GFP, PNC prevalence imaging, 16 h; active compounds read low; activity change (PNC), negative = inhibition, % at 10 µM; 140,000 tested, 3.1% active; AID 2417;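 active = readout at or below -70, meaning at least 70% loss of cells showing the perinucleolar compartment, a nuclear body marking cancer cells; inconclusive = readout between -30 and a set limit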
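Compounds are pinned in duplicate onto adhered PC3M cells stably expressing GFP-tagged PTB and incubated 16 h at 37 C. Cells are then fixed, nuclei stained with Hoechst, and PNC-positive cells counted.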
HTT aggregate = mutant huntingtin aggregation inhibition; PC12 HttQ103-GFP aggregates, Acumen cytometry, 40 h; Potency, µM (doses to about 46.1 µM), hits mostly inhibitors; 220,000 tested, 1.1% active; AID 1688; also: nearly all actives have a fitted effect of over 60% in size
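PC12/HTTQ103-GFP, ecdysone-inducible; teb 100 nM; cpd qHTS titration; GFP aggregates read on laser cytometer, Ex 488/Em 500-530 nm.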
HPGD inh = HPGD (human) dehydrogenase inhibition | P15428 | 150,000 tested, 4.3% active | Potency, µM, hits mostly inhibitors | purified HPGD, NADH fluorescence kinetic, PGE2 substrate; active = well fitted inhibition curve with a large enough effect, not every such curve was filed as active; inconclusive = small, poorly fitted or top-dose-only effect, or another doubt; inactive = no such curve, though single readings can be large or run the other way
Target sequence (P15428 whole entry, looked up): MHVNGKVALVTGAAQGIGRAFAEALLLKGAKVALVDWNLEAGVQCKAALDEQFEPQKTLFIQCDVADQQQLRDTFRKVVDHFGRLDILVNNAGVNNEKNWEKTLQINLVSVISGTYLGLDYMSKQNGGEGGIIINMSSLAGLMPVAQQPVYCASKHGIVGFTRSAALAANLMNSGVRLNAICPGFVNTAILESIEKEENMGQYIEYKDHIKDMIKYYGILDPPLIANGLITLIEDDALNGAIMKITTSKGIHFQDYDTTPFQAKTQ
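NADH formation kinetics: reaction with 30 uM PGE2 and 1 mM NAD+ (final), 20 nM enzyme, Tris-HCl pH 8 with Tween 20, after 15 min compound preincubation at room temperature. Fluorescence change, last versus first of five reads.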
Of the large screens only hits and unclear results are named; the others gave an inactive call. Most compounds without a hit are left out; they make up all but 11% or so of the library. Unless noted, calls follow the shape of the dose curve; as a rule, active = well fitted curve in the direction sought with a large enough effect; inconclusive = small, poorly fitted or top-dose-only effect, or another doubt; inactive = no such curve, though single readings can be large; an effect the other way counts as inactive or inconclusive.

COc1ccc(C(=O)NCCc2nnc3ccc(SCC(=O)Nc4cc(C)on4)nn23)cc1	HTT cytoprotect inconclusive (no result: PNC assembly inh, HPGD inh)
CCOc1ccccc1N(CC(=O)N1CCCCCC1)S(C)(=O)=O	none
CC1(C)N=C(SCC(=O)Nc2ccccc2)C(c2ccc(Cl)cc2)=N1	HTT cytoprotect 18µM
CN1CCN(CC2(O)CCN(S(=O)(=O)c3ccc(Cl)cc3)CC2)CC1	none (no result: PNC assembly inh, HPGD inh)
CN1CCN(c2ccnc(-c3ccoc3)n2)CC1	ALDH1A1 inh inconclusive (no result: CBFb-RUNX1 inh, PNC assembly inh, HTT aggregate, HPGD inh)
O=C(C#Cc1ccccc1)c1cccc([N+](=O)[O-])c1	ALDH1A1 inh inconclusive, HTT aggregate 12.6µM
CCc1ccc(-c2c(C)sc(NC(=O)C3CCC3)c2C#N)cc1	none
Cc1ccc(C(=O)NC(=S)Nc2ccccc2C(F)(F)F)cc1C	ALDH1A1 inh 4.5µM
COc1ccc(N2Cc3cccc(C(=O)NC(C)CCc4ccco4)c3C2=O)cc1 (stereo not drawn)	ALDH1A1 inh 25µM, CBFb-RUNX1 inh inconclusive, HTT aggregate inconclusive, HPGD inh inconclusive
Cc1cc(C)cc(C(=O)N2CC(=O)Nc3ccccc32)c1	ALDH1A1 inh inconclusive, PNC assembly inh -80
CC(=O)[C@H]1CC[C@@H]2[C@]1(C)CC=C1[C@]23C=C[C@]2(C[C@H](O)CC[C@@]12C)[C@H](C(=O)O)[C@@H]3C(=O)O	none (no result: ALDH1A1 inh, CBFb-RUNX1 inh, PNC assembly inh, HTT aggregate, HPGD inh)
Cc1cc(C)cc(NC(=O)c2ccc(CNc3c(N4CCCC4)c(=O)c3=O)cc2)c1	none (no result: ALDH1A1 inh, PNC assembly inh, HPGD inh)
Cc1ccccc1N(CC(=O)O)S(C)(=O)=O	PNC assembly inh -103.7
CCCOc1ccc(-c2nn(-c3ccccc3)cc2/C=C2\SC(N)=NC2=O)cc1C	HPGD inh 10µM
O=C(COC(=O)c1cc[n+]([O-])cc1)Nc1ccc2c(c1)OCCO2	ALDH1A1 inh 14µM
O=S1(=O)C=C(Sc2nnc(-c3ccccc3)o2)c2ccccc21	ALDH1A1 inh 22.4µM, PNC assembly inh inconclusive, HTT aggregate 4.47µM, HPGD inh 14.1µM
Cc1csc(C(=O)O)c1NC(=O)c1cccc([N+](=O)[O-])c1	ALDH1A1 inh 14.1µM (no result: PNC assembly inh, HPGD inh)
O=C(Nc1ccc(N2CCOCC2)c(Cl)c1)c1ccccc1Cl	none (no result: PNC assembly inh, HPGD inh)
CCC(Sc1ccc2nnc(-c3ccc(OC)c(OC)c3)n2n1)C(=O)O (stereo not drawn)	ALDH1A1 inh inconclusive, HPGD inh 14.1µM
O=C(c1cccnc1)N1c2ccccc2Sc2ccccc21	none (no result: PNC assembly inh, HPGD inh)
O=C(Nc1ccc2c(c1)OCO2)[C@@H]1[C@@H]2C(=O)N(C3CCCCC3)C(=O)[C@@H]2C2c3ccccc3C=CN21 (stereo partly drawn)	ALDH1A1 inh 11µM, HTT aggregate inconclusive
CCOC(=O)N1CCC(NC(=O)CS(=O)(=O)Cc2nc(-c3cccc(OC)c3)oc2C)CC1	none
CCOC(=O)NC1(NCc2ccccc2)Oc2ccccc2O1	ALDH1A1 inh 22.4µM
O=C(OCc1ccccc1)[C@@H]1COC(c2ccc(Br)cc2)=N1	none (no result: PNC assembly inh, HTT aggregate)
O=C(NCc1ccc(F)cc1)c1ccc(CNc2c(N3CCOCC3)c(=O)c2=O)cc1	none (no result: ALDH1A1 inh, PNC assembly inh, HPGD inh)
O=C(NCc1ccccn1)c1c(Cl)cccc1Cl	none
COc1ccc(C(C)=O)cc1CSc1nc2ccccc2c(=O)n1-c1ccccc1	ALDH1A1 inh inconclusive, PNC assembly inh inconclusive
C[C@@H](NCc1cc(Br)cc2[nH]c(=O)c(=O)[nH]c12)P(=O)(O)O	HTT cytoprotect inconclusive (no result: PNC assembly inh, HTT aggregate)
CCCC(=O)OCCNc1cc(SCc2ccco2)c2nonc2c1[N+](=O)[O-]	ALDH1A1 inh 4.47µM, HPGD inh inconclusive
Cc1cc(C)c(-c2cc([C@H](C)O/N=C\[C@@H](C)[C@H](OCc3ccccc3)C(C)C)on2)c(C)c1	none (no result: PNC assembly inh, HTT aggregate, HPGD inh)
O=C(O)/C=C/c1ccc(S(=O)(=O)N2CCN(CCN3C(=O)C4C5C=CC(C5)C4C3=O)CC2)cc1 (stereo not drawn)	none (no result: ALDH1A1 inh, PNC assembly inh, HPGD inh)
Cc1ccc[n+](CC(=O)Nc2cc(C(F)(F)F)ccc2N2CCOCC2)c1	none (no result: PNC assembly inh, HPGD inh)
CCN1CCCC1Cn1c(-c2ccccc2)nc2c(NC3CCCCC3)nc(C)nc21 (stereo not drawn)	ALDH1A1 inh inconclusive (no result: PNC assembly inh, HTT aggregate)
CCCc1cc(C(=O)OC)c(NC(=O)c2cc(C)on2)s1	HTT cytoprotect inconclusive, PNC assembly inh -87
COC(=O)C1C2CC3c4[nH]c5cc(OC)ccc5c4CCN3CC2CC(OC(=O)c2cc(OC)c(OC)c(OC)c2)C1OC (stereo not drawn)	CBFb-RUNX1 inh inconclusive (no result: PNC assembly inh, HTT aggregate)
COCCNC(=O)/C=C/c1c(Cl)cccc1Cl	PNC assembly inh inconclusive, HPGD inh 12.6µM
CCCCn1c(SCC(=O)N2CCC(C)CC2)nc2ccsc2c1=O	ALDH1A1 inh 11µM, HTT aggregate inconclusive
CC(=O)c1ccc(N2CCN(C(=O)CCCc3nc4ccccc4s3)CC2)cc1	ALDH1A1 inh inconclusive, HPGD inh inconclusive (no result: HTT cytoprotect)
Cc1nc2cnc(N3CCOCC3)nc2n(C[C@H]2CCCO2)c1=O	ALDH1A1 inh inconclusive (no result: CBFb-RUNX1 inh, PNC assembly inh, HTT aggregate, HPGD inh)
O=C(Nc1sc2c(c1C(=O)O)CCC2)c1ccco1	HPGD inh 22µM
CCCN1CCN(C(=O)c2cn(CC(C)C)c(=O)c3cc(OC)c(OC)cc23)CC1	ALDH1A1 inh inconclusive, PNC assembly inh inconclusive
CC1(C)CC[C@]2(C(=O)O)CC[C@]3(C)C(=CC[C@@H]4[C@@]5(C)CC[C@H](O)C(C)(C)[C@@H]5CC[C@@]43C)[C@@H]2C1	none (no result: ALDH1A1 inh, CBFb-RUNX1 inh, PNC assembly inh, HTT aggregate, HPGD inh)
COCC(=O)Nc1nc2ccccc2s1	none
O=C(Cn1cnnn1)Nc1ccccc1Cc1ccccc1	PNC assembly inh -100
CCOC(=O)C1CCCN(CCC(=O)Nc2ccccc2C)C1 (stereo not drawn)	none (no result: PNC assembly inh, HPGD inh)
O=C(NCCC1=CCCCC1)C1CCN(S(=O)(=O)c2ccc(Br)s2)CC1	ALDH1A1 inh 19µM, PNC assembly inh inconclusive (no result: HTT cytoprotect)
CC(c1ccccc1)C1C(C#N)=C(N)OC2=C1C(=O)CC(C)(C)C2 (stereo not drawn)	ALDH1A1 inh inconclusive
COC(C(=O)Nc1cccc([N+](=O)[O-])c1)c1ccccc1 (stereo not drawn)	ALDH1A1 inh 20µM (no result: PNC assembly inh, HPGD inh)
Cc1cc(Nc2cccc([N+](=O)[O-])c2)c2ccccc2n1	none (no result: PNC assembly inh, HPGD inh)
CC(C)c1onc(C(=O)Nc2sc3c(c2C#N)CCC3)c1[N+](=O)[O-]	ALDH1A1 inh 13µM, CBFb-RUNX1 inh inconclusive (no result: PNC assembly inh, HPGD inh)
Cc1ccccc1OCCNC(=O)CSc1ccc(C(F)(F)F)cc1[N+](=O)[O-]	ALDH1A1 inh 12.6µM, HPGD inh 25.1µM

Compound activity deposited in PubChem BioAssay by National Center for Advancing Translational Sciences (NCATS).
